Experimental data: PubChem BioAssay (Tox21)
Records with an inconclusive call do not appear. Active and inactive are the calls of the source. Unless noted, the call rests on the fitted dose curve; in most records, active means well fitted curve in the direction sought with a large enough effect in the repeat runs; inconclusive means weak or mixed curves; inactive means no such curve, though single readings can be large; an effect the other way counts as inactive or inconclusive.

How the values were obtained:
[1] = qHTS assay for small molecules that induce genotoxicity in human embryonic kidney cells expressing luciferase-tagged ATAD5 (AID 651632); further: nearly all actives have a fitted effect of over 15% in size; further: potency means the concentration at half of the fitted maximal effect
Procedure, shortened: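 HEK293T cells carrying luciferase-tagged ATAD5 were given compound or DMSO vehicle and incubated 16 hr at 37C, 5% CO2. Luciferase activity was read after 30 min at room temperature with Amplite; a rise signals genotoxic stress.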

[2] = qHTS assay for small molecule agonists of the p53 signaling pathway - cell viability (AID 651633; calls by dose curve; further: nearly all actives have a fitted effect of over 30% in size; further: potency means the concentration at half of the fitted maximal effect)
Procedure, shortened: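 Viability counter-read: CellTiter-Glo luminescence (30 min, room temperature) in the same p53RE-bla plates. These plates had been exposed to compounds for 16 h at 37 C.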

[3] = qHTS assay for small molecules that induce genotoxicity in human embryonic kidney cells expressing luciferase-tagged ATAD5 - cell viability (AID 651634; calls by dose curve; further: nearly all actives have a fitted effect of over 25% in size; further: potency means the concentration at half of the fitted maximal effect)
Procedure, shortened: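 HEK293T cells carrying luciferase-tagged ATAD5, 2,000 cells/well, exposed to compound for 15.5 hr at 37C. Viability read as live-cell protease activity by CellTiter-Fluor fluorescence after 30 min at 37C.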

[4] = qHTS assay for small molecule disruptors of the mitochondrial membrane potential (AID 720635); further: potency means the concentration at half of the fitted maximal effect
Procedure, shortened: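 Mitochondrial membrane potential tracked with Mito-MPS dye, red aggregates (ex 540/em 590 nm) against green monomers (ex 490/em 535 nm). Compound treatment 1 hr at 37C, dye 30 min in HepG2.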

[5] = qHTS assay to test for compound auto fluorescence at 590 nm (red) in HepG2 cells (AID 720674)
Procedure, shortened: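 1 hr compound incubation on HepG2 cells, 37 C, 5% CO2; plate read ex 540 nm / em 590 nm; intensities reported as Rose Bengal sodium equivalents.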

[6] = qHTS assay to test for compound auto fluorescence at 535 nm (green) in HepG2 cells (AID 720675)
[7] = qHTS assay to test for compound auto fluorescence at 460 nm (blue) in HEK293 cells (AID 720678)
Procedure, shortened: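 HEK293 cells (2,000/well, medium with 10% dialyzed FBS) attached 4-5 hr, then exposed to compound overnight at 37C, 5% CO2. Blue fluorescence read at 405/460 nm, with triamterene as reference fluorophore.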

[8] = qHTS assay to test for compound auto fluorescence at 590 nm (red) in HEK293 cells (AID 720679)
Procedure, shortened: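 HEK293 cells (2,000/well, 10% dialyzed FBS) attached 4-5 hr, then dosed with compound or DMSO and incubated overnight at 37C, 5% CO2. Red fluorescence read at 540/590 nm, Rose Bengal sodium as reference fluorophore.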

[9] = qHTS assay for small molecule disruptors of the mitochondrial membrane potential - cell viability (AID 720634; calls by dose curve; further: nearly all actives have a fitted effect of over 20% in size; further: potency means the concentration at half of the fitted maximal effect)
Procedure, shortened: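 HepG2 cells, 2,000 per well, attached overnight, then treated 1 hr at 37 C, 5% CO2. Viability read as ATP by CellTiter-Glo luminescence after 30 min at room temperature. Read in the same wells as the m-MPI membrane-potential dye assay.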
On the % scale 0 is the no-effect control and ±100 the full control effect.

Cc1c(C)c2c(c(C)c1OC(=O)CCC(=O)OCCO)CC[C@@](C)(CCC[C@H](C)CCC[C@H](C)CCCC(C)C)O2
inactive: Potency [1] | Potency [4] | outcome [5] | outcome [6] | Potency [7] | outcome [8]
active: Potency [2] 21.1 µM | Potency [3] 23.7 µM

OCCOCC#CCOCCO
inactive: Potency [1] | Potency [2] | Potency [3] | Potency [9] | outcome [5] | Potency [7] | outcome [8]

CCOc1ccccc1O[C@H](c1ccccc1)[C@H]1CNCCO1
inactive: Potency [1] | Potency [2] | Potency [3] | Potency [9] | outcome [5] | outcome [6] | Potency [7] | outcome [8]

CN(C)CCC=C1c2ccccc2C=Cc2ccccc21
inactive: Potency [1] | Potency [2] | Potency [3] | outcome [5] | outcome [6] | Potency [7] | outcome [8]

C[C@H]1c2cccc(O)c2C(O)=C2C(=O)[C@]3(O)C(O)=C(C(N)=O)C(=O)[C@@H](N(C)C)[C@@H]3[C@@H](O)[C@@H]21
inactive: Potency [1] | Potency [2] | Potency [3] | Potency [9] | outcome [5] | outcome [6] | outcome [8]

Oc1cc2c(cc1O)[C@H]1c3ccc(O)c(O)c3OC[C@@]1(O)C2
active: Potency [3] 69.4 µM
inactive: Potency [1] | Potency [2] | outcome [5] | outcome [6] | Potency [7] | outcome [8]

CCCCC(CC)CN (stereo unspecified)
inactive: Potency [1] | Potency [2] | Potency [3] | outcome [5] | Potency [7] | outcome [8]

CN(C)CCN1C(=O)c2ccccc2N(C)c2ccccc21
inactive: Potency [1] | Potency [2] | Potency [3] | outcome [5] | outcome [6] | Potency [7] | outcome [8]

Cc1cc(=O)c2c(O)c3c(O)cc(=O)c4c3c3c(cc(O)c1c23)C(C)(C)C=4O
inactive: Potency [1] | outcome [5] | outcome [8]
active: Potency [2] 1.06 µM | Potency [3] 2.66 µM | Potency [4] 0.473 µM

CC(C)(c1ccccc1)c1ccccc1
inactive: Potency [1] | Potency [2] | Potency [3] | Potency [9] | outcome [5] | Potency [7] | outcome [8]

CCOC(=O)c1ccc(C#Cc2ccc3c(c2)C(C)(C)CCS3)nc1
inactive: Potency [1] | Potency [2] | Potency [3] | outcome [5] | outcome [6] | outcome [8]
active: Potency [4] 29.8 µM

COc1cc(C(=O)NC2CCN(C)CC2)ccc1Nc1ncc2c(n1)N(C1CCCC1)CC(F)(F)C(=O)N2C
active: Potency [1] 1.58 µM | Potency [2] 44.5 µM | Potency [3] 79.1 µM | Potency [4] 44.5 µM
inactive: outcome [5] | outcome [6] | Potency [7] | outcome [8]

CC1CC(OC(=O)C(O)c2ccccc2)CC(C)(C)N1C (stereo unspecified)
inactive: Potency [1] | Potency [2] | Potency [3] | Potency [9] | outcome [5] | outcome [6] | Potency [7] | outcome [8]

c1ccc(C[n+]2cccc3ccccc32)cc1
inactive: Potency [1] | Potency [2] | Potency [3] | Potency [9] | outcome [5] | outcome [6] | outcome [8]

C[C@@H]1CC(=O)NN=C1c1ccc(NN=C(C#N)C#N)cc1
inactive: Potency [1] | outcome [5] | outcome [6] | Potency [7] | outcome [8]
active: Potency [2] 6.68 µM | Potency [3] 23.7 µM | Potency [4] 23.7 µM

CCOC(=O)C1=C(C)NC(C)=C(C(=O)OC)C1c1cccc(Cl)c1Cl (stereo unspecified)
active: Potency [4] 19.7 µM
inactive: Potency [1] | Potency [2] | Potency [3] | outcome [5] | outcome [6] | Potency [7] | outcome [8]

OCCN1CCN(CCCN2c3ccccc3Sc3ccc(Cl)cc32)CC1
inactive: Potency [1] | Potency [2] | Potency [3] | Potency [9] | fluorescence, relative to Rose Bengal [5] 0.837% [at 18.6 µM] | fluorescence, % of fluorescein control [6] 0.0508% [at 18.6 µM] | fluorescence, % of triamterene [7] -0.38% [at 18.6 µM] | fluorescence, % of fluorescent control [8] -0.0409% [at 18.6 µM]

CCOc1ccc(Cc2nccc3cc(OCC)c(OCC)cc23)cc1OCC
inactive: Potency [1] | Potency [2] | Potency [9] | fluorescence, relative to Rose Bengal [5] 0.4% [at 18.6 µM] | fluorescence, % of triamterene [7] -0.0249% [at 18.6 µM] | fluorescence, % of fluorescent control [8] 0.0124% [at 18.6 µM]

O=C(O)CCc1nc(-c2ccccc2)c(-c2ccccc2)o1
inactive: Potency [1] | Potency [2] | Potency [9] | Potency [4] | outcome [5] | outcome [6] | Potency [7] | outcome [8]

CN1C[C@H](C(=O)N[C@]2(C)O[C@@]3(O)[C@@H]4CCCN4C(=O)[C@H](Cc4ccccc4)N3C2=O)C[C@@H]2c3cccc4[nH]cc(c34)C[C@H]21
inactive: Potency [1] | Potency [2] | Potency [9] | outcome [5] | outcome [6] | Potency [7] | outcome [8]

Brc1cc(Br)c(Oc2cc(Br)c(Br)cc2Br)cc1Br
inactive: Potency [1] | Potency [3] | Potency [9] | outcome [5] | Potency [7] | outcome [8]

COC(=O)C1=C(C)NC(C)=C(C(=O)O[C@@H]2CCCN(Cc3ccccc3)C2)[C@@H]1c1cccc([N+](=O)[O-])c1
inactive: Potency [1] | Potency [2] | outcome [5] | outcome [6] | Potency [7] | outcome [8]
active: Potency [4] 13.3 µM

c1ccc2sc(SN(C3CCCCC3)C3CCCCC3)nc2c1
inactive: Potency [1] | Potency [3] | outcome [5] | outcome [6] | Potency [7] | outcome [8]

CCCCCCCCOc1ccc(C(=O)O)cc1
inactive: Potency [1] | outcome [5] | outcome [6] | Potency [7] | outcome [8]

O=c1cc(-c2ccccc2)oc2ccc3ccccc3c12
active: Potency [1] 0.077 µM | Potency [9] 24.3 µM | Potency [4] 8.63 µM
inactive: Potency [3] | outcome [5] | outcome [6] | Potency [7] | outcome [8]

C[C@@H]1CN(CCCn2c3ccccc3c3ccccc32)C[C@H](C)N1
inactive: Potency [1] | Potency [9] | outcome [5] | outcome [8]

CC(=O)NC1(c2cccc(F)c2)CCN(CC[C@@]2(c3ccc(Cl)c(Cl)c3)CN(c3ccccc3)C(=O)CO2)CC1
inactive: Potency [1] | outcome [5] | outcome [6] | Potency [7] | outcome [8]
